Results from ChEMBL document CHEMBL1961873, “Compounds: GSK PKIS; Assays: Nanosyn kinase panel” (2012).

Legend:
[1] = biological target: T1, 3-phosphoinositide-dependent protein kinase 1 (Homo sapiens) (UniProt O15530); conditions: at 0.1 µM;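 further: values are mean inhibition of PDK1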
T1 sequence (whole entry): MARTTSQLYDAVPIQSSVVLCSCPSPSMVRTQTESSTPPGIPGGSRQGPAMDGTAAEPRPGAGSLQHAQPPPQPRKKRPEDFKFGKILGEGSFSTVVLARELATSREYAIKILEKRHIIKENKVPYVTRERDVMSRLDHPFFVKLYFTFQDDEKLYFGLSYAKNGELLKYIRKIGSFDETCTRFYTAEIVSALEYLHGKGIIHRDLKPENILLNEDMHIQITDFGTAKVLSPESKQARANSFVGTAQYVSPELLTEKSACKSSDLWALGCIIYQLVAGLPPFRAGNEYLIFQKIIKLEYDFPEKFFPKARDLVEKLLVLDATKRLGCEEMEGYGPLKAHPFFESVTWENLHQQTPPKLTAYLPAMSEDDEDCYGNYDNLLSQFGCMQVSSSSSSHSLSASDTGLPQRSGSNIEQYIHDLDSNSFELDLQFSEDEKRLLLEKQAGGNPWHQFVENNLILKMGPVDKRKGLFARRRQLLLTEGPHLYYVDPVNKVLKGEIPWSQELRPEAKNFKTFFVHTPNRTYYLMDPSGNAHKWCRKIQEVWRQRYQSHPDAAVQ

[2] = biological target: cAMP-dependent protein kinase catalytic subunit alpha (Homo sapiens) (UniProt P17612); conditions: at 0.1 µM
[3] = biological target: cAMP-dependent protein kinase catalytic subunit alpha (Homo sapiens) (UniProt P17612); conditions: at 1 µM
[4] = biological target: Protein kinase C alpha type (Homo sapiens) (UniProt P17252); conditions: at 0.1 µM
[5] = biological target: Protein kinase C alpha type (Homo sapiens) (UniProt P17252); conditions: at 1 µM
[6] = biological target: Protein kinase C beta type (Homo sapiens) (UniProt P05771); conditions: at 0.1 µM
[7] = biological target: Protein kinase C beta type (Homo sapiens) (UniProt P05771); conditions: at 1 µM
[8] = biological target: Protein kinase C eta type (Homo sapiens) (UniProt P24723); conditions: at 0.1 µM
[9] = biological target: Protein kinase C eta type (Homo sapiens) (UniProt P24723); conditions: at 1 µM
[10] = biological target: Protein kinase C gamma type (Homo sapiens) (UniProt P05129); conditions: at 0.1 µM;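 further: values are mean percent inhibition of PKC gamma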

Sequence of Protein kinase C eta type (Homo sapiens) (P24723 whole entry): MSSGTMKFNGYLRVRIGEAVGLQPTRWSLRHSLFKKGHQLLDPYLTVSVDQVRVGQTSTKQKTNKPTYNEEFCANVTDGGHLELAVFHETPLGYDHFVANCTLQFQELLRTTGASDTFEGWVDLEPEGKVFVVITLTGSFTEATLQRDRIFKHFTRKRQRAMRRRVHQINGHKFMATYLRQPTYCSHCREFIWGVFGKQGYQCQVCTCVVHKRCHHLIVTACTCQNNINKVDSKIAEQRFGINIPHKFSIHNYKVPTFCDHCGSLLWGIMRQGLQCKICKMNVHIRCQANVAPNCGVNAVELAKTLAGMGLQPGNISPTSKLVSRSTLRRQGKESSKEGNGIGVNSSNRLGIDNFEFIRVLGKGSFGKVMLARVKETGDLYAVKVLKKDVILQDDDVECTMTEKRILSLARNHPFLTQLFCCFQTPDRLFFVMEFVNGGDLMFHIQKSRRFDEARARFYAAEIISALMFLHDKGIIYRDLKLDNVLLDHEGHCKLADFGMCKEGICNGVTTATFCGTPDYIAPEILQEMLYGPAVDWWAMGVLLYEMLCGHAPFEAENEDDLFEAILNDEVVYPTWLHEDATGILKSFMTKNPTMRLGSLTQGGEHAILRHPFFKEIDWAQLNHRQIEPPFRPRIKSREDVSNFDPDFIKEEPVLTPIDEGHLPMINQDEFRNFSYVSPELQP
Sequence of Protein kinase C beta type (Homo sapiens) (P05771 2-671 limits assumed): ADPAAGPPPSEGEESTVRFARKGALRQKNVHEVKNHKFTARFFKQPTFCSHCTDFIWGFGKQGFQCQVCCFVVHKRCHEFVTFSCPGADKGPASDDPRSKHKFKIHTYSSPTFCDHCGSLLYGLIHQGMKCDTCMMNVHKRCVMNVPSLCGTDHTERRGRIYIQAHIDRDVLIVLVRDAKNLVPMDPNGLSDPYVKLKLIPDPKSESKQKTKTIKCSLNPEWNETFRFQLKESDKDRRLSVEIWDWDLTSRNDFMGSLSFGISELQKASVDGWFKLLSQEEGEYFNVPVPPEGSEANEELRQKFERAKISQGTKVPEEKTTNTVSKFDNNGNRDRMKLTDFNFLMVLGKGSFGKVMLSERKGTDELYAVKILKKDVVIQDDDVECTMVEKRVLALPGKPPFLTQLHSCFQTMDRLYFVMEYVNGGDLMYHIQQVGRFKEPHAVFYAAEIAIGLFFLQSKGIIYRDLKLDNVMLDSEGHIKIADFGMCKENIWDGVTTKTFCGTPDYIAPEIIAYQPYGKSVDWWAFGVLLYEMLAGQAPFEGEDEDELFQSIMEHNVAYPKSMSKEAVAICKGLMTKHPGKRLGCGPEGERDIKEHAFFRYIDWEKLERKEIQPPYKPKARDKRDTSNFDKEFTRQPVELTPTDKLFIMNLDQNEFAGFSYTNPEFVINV

Structure (SMILES) | inhibition [1] [%] | inhibition [2] [%] | inhibition [3] [%] | inhibition [4] [%] | inhibition [5] [%] | inhibition [6] [%] | inhibition [7] [%] | inhibition [8] [%] | inhibition [9] [%] | inhibition [10] [%]
FC(F)(F)c1cccc(Nc2nccc(-c3cnn4nc(-c5ccccc5)ccc34)n2)c1 | -0.51 | 1.63 | 0.52 | -0.27 | 0.87 | -0.86 | 2.15 | 2.08 | 3.01 | 2.43
Fc1ccc(-c2ncn(C3CCNCC3)c2-c2ccnc(Oc3ccc(F)c(F)c3)n2)cc1 | 0.57 | -0.98 | 9.25 | -3.02 | -0.82 | -0.22 | 3.21 | 3.45 | 5.62 | 1.57
COc1ccc2cc(-c3c(-c4ccncc4)nc(-c4ccc(S(C)(=O)=O)cc4C)n3C)ccc2c1 | 0.71 | 8.44 | 29.8 | 1.11 | 6.73 | 2.3 | 14.5 | 7.27 | 7.65 | 2.09
COc1cc2ncn(-c3cc(OCc4ccccc4C(F)(F)F)c(C(C)=O)s3)c2cc1OC | 0.15 | 1.04 | 1.7 | -0.12 | 0.82 | 1.02 | 0.44 | 3.8 | 3.47 | -0.98
COC(=O)Nc1nc2ccc(Sc3ccc(NC(=O)Nc4cc(C(F)(F)F)ccc4F)cc3)cc2[nH]1 | 1.38 | -0.04 | 2.01 | 0.22 | 0.15 | 0.84 | 0.31 | -1.46 | 0.54 | 2.88
Clc1ccc(CNc2nccc(-c3cnn4ncccc34)n2)cc1 | 2.08 | 0.38 | 1.31 | 0.92 | 4.19 | 0.26 | 1.03 | 2.3 | 7.54 | 0.4
Fc1ccc(-c2ncn(C3CCNCC3)c2-c2ccnc(Oc3ccc(Oc4ccccc4)cc3)n2)cc1 | 0.03 | 4.74 | 24.9 | 1.36 | 4.49 | 1.48 | 11.2 | 1.53 | 5.81 | 2.37
COc1cc(Nc2ncc(-c3ccccc3)o2)cc(OC)c1OC | -0.87 | -0.33 | -0.26 | -0.31 | 1.1 | -1.34 | 2.43 | -0.81 | -4.38 | -1
Fc1ccc(-c2ncn(C3CCNCC3)c2-c2ccnc(Oc3ccc4c(c3)OCO4)n2)cc1 | -1.49 | 6.76 | 37.9 | 1.59 | 3.68 | 1.12 | 8.79 | 7.87 | 4.75 | 0.91
O=C1NC(=O)C(c2cccc(Cl)c2)=C1Nc1ccc(Cl)c(C(=O)O)c1 | 1.28 | 2.1 | 1.05 | 0.36 | 0.21 | 0.61 | 1.11 | 3.84 | 8.96 | 4.02
COc1cc(N2CCN(C(C)C)CC2)ccc1Nc1nc(Nc2ccc(F)cc2C(=O)NC[C@@H](O)CO)c2cc[nH]c2n1 | -0.19 | -1.57 | 0.73 | -2.86 | -2.46 | 1.6 | 4.35 | 4.05 | 7.17 | -2.06
CN(c1ccc(NC(=O)Nc2c(Cl)cccc2Cl)cc1)c1ccnc(Nc2cccc(CS(C)(=O)=O)c2)n1 | 9.04 | 2.36 | 3.01 | 1.14 | 2.02 | 0.67 | 1.35 | 1.33 | 3.8 | 3.61
O=C(Nc1n[nH]c2cc(-c3ccccc3)ccc12)C1CC1 | 1.51 | 1.89 | 2.35 | 0.99 | 1.87 | -0.78 | 4.47 | 2.72 | 2.77 | 1.69
COc1cc(Nc2ncc3c(C)nc(-c4cccc(C(F)(F)F)c4)n3n2)cc(OC)c1OC | 3.64 | 2.66 | 2.72 | -0.1 | 1.99 | 0.93 | 5.54 | 6.38 | 3.64 | 2.47
CCS(=O)(=O)c1ccc(OC)c(Nc2ncc(-c3cccc(-c4ccccc4F)c3)o2)c1 | 9.34 | 0.57 | 1.3 | 1.13 | 1.66 | 0.49 | 0.3 | -1.89 | -1.48 | 0.64
CCc1ccc(Oc2nccc(-c3c(-c4ccc(F)cc4)ncn3C3CCNCC3)n2)cc1 | 1.58 | 25.9 | 75 | 0.98 | 7.86 | 3.94 | 14.9 | 7.26 | 5.32 | -0.16
COc1cc(Nc2ncc3c(C)nc(-c4cccc(Oc5ccccc5)c4)n3n2)cc(OC)c1OC | 3.74 | 0.88 | -0.04 | 0.01 | 0.77 | -0.46 | -0.16 | 4.9 | -1.37 | 0.97

Structure (SMILES) | inhibition [1] [%] | inhibition [2] [%] | inhibition [3] [%] | inhibition [4] [%] | inhibition [5] [%] | inhibition [6] [%] | inhibition [7] [%] | inhibition [8] [%] | inhibition [9] [%] | inhibition [10] [%]
NS(=O)(=O)c1ccc(Nc2cc(-c3ccc(O)c(F)c3)n[nH]2)cc1 | -2.08 | -2.2 | -0.83 | -0.97 | 0.4 | -0.01 | 0.79 | -3.29 | -5.2 | -3.75
O=C(NCC1CC1)c1ccc(-c2cccc(C(=O)NC3CC3)c2)cc1 | 0.6 | 0.93 | 0.36 | 1.02 | 0.96 | -0.06 | -2 | 3.93 | -1.4 | 4.6
C/C(Nc1ccc(S(N)(=O)=O)cc1)=C1/C(=O)Nc2ccccc21 | 6.52 | -1.19 | 2.61 | 0.02 | 0.38 | -0.26 | 1.85 | -1.23 | -1.17 | -3.82
Fc1ccc(-c2nc3n(c2-c2ccncc2)CCS3)cc1 | 1.88 | -0.98 | 0.45 | -2.53 | -1.43 | 0.64 | 9.28 | 4.25 | 4.84 | 2.76
CN(C)CCCNc1nccc(-c2c(-c3ccc(F)cc3)nn3cc(C(F)(F)F)ccc23)n1 | 2.53 | -2.76 | -2.98 | -2.9 | -2.14 | 2.22 | 0.97 | 6.55 | 0.14 | 1.19
Nc1nccc(-c2c(-c3ccc(F)cc3)ncn2C2CCC(O)CC2)n1 (stereo not given) | 0.39 | 4.16 | 48.4 | 0.74 | 10.2 | 3.05 | 20.3 | -3.17 | -1.04 | -3.99
NCc1ccc(-n2c(-c3nonc3N)nc3cnccc32)cc1 | 2.61 | 10.4 | 56.1 | 4.7 | 41 | 29.1 | 64.5 | 47.1 | 88.4 | 4.15
Fc1ccc(-c2ncn(CCCN3CCOCC3)c2-c2ccncc2)cc1 | -0.98 | 0.23 | 1.67 | 1.44 | 1.07 | -0.46 | -0.8 | -2.71 | -1.13 | -1.84
CS(=O)(=O)CCNCc1cc(-c2cc3c(Nc4ccc(OCc5cccc(F)c5)c(Cl)c4)ncnc3s2)cs1 | 2.06 | 1.96 | 1.98 | 0.73 | 1.44 | 0.43 | 1.19 | 5.83 | 7.05 | 2.95
COc1ccc(-c2ccc3c(NC(=O)C4CC4)n[nH]c3n2)cc1 | -1.04 | 1.31 | 1.22 | -0.95 | -0.98 | -0.58 | 1.54 | 1.15 | 1.68 | 0.57
COc1cc(C)c(N(C)C(=O)CN(C)C)cc1Nc1nc(Nc2cccc(F)c2C(N)=O)c2cc[nH]c2n1 | 3.26 | -0.93 | -3.21 | -3 | -2.59 | 1.6 | -0.89 | 4.46 | 1.91 | 2.63
NC(=O)c1ccc(Oc2nccc(-c3c(-c4ccc(F)cc4)ncn3C3CCNCC3)n2)cc1 | 1.43 | 8.89 | 43 | 1.16 | 2.25 | 1.04 | 5.96 | 5.08 | 5.97 | 2.56
Cc1nnc(-c2ccc(C)c(-c3ccc(C(=O)NCc4ccc(Cl)cc4)cc3)c2)o1 | 1.14 | -1.01 | 0.62 | -3.05 | -1.62 | 0.85 | 0.84 | 6.52 | 7.5 | 2.61
CNC(=O)c1cncc(/C=C/c2c(C)cccc2C)c1 | 2.19 | -2.91 | -3.45 | -2.57 | -1.89 | 1.56 | -0.29 | 3.75 | 1.62 | -0.51
CCc1cccc(CC)c1/C=C/c1cncc(C(=O)NC)c1 | 0.34 | 1.89 | 1.06 | 1.01 | 3.13 | 0.31 | 0.32 | 1.99 | -0.26 | 1.06
Cc1ccc(C(=O)NC2CCC2)cc1-c1ccc(C(=O)NCC2CC2)cc1 | 1.97 | 1.15 | 1.14 | 0.19 | -0.23 | 0.31 | 1.48 | 7.1 | 2.68 | 0.43
CN1CCN(CCCNc2nc3ccc(Oc4ccc(NC(=O)Nc5cc(C(F)(F)F)ccc5F)cc4)cc3[nH]2)CC1 | 2.91 | -1.46 | -0.98 | -2.39 | -1.52 | 2.13 | 1.42 | 1.27 | 1.68 | 1.25
